# In PubChem BioAssay:
# “And” between values parts separate entries of the source, which are not always exact repeats. Equal values may be shown once. Where a structure was tested more than once in an assay, its records may differ in their call. The source made the active and inactive calls. Unless noted, the rule behind the calls is not given here.
# Legend:
# [1] = system: Wnt5a (protein binding on small-molecule microarray); assay: Wnt5a binders on small-molecule microarray, primary screen, biophysical, 635/667 nm fluorescence (AID 1142); conditions: 635 nm fluorescence, higher = more signal;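 note: fluorescence read at 667 nm with signal to noise per printed feature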
# [2] = cell viability in Huh7 cells, primary screen, cytotoxicity control for HCV replication inhibitor project, CellTiter-Glo luminescence, basal, 48 h (AID 1143); conditions: Huh7 HCV replicon, higher = more signal, called active from +8 up or from −8 down;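 note: Huh7 hepatoma cells carrying a hepatitis C replication reporter with no stimulus; test concentration not given here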
# [3] = P. aeruginosa biofilm formation inhibitors, primary screen, PAO1 strain, BacTiter-Glo luminescence, LB-PBS (AID 1144); conditions: 12 h, higher = more signal
# [4] = CREB reporter modulators without forskolin, primary screen, cell-based, PC12, CRE-LacZ reporter, unstimulated (AID 1145); conditions: no forskolin, luminescence, 4.5 h, higher = more signal, called active from +8 up or from −8 down
# [5] = CREB reporter modulators under forskolin, primary screen, cell-based, PC12, CRE-LacZ reporter, forskolin-stimulated (AID 1146); conditions: luminescence, 4.5 h, higher = more signal, called active from +8 up or from −8 down;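 note: PC12 cells with 6xCRE LacZ reporter stimulated by forskolin 10 µM; beta-galactosidase reporter signal reflecting CREB driven transcription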
# [6] = target: Streptavidin (Streptomyces avidinii) (UniProt P22629); assay: streptavidin binders on small-molecule microarray, primary screen, artefact control for SMM compound annotation, biophysical, 635/667 nm fluorescence (AID 1147); conditions: streptavidin binding, higher = more signal;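 note: signal reflects streptavidin binding to arrayed compounds as a control protein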
# [7] = small-molecule binders of probe aInhba, primary screen, biochemical, small-molecule microarray, 635/667 nm fluorescence (AID 1148); conditions: higher = more signal;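 note: score merges 667nm spot fluorescence with signal-to-noise for antibody binding to printed compounds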
# Torsin-1A (Homo sapiens) [8] = target: Torsin-1A (Homo sapiens) (UniProt O14656); assay: torsin A binders from cell lysate, primary screen, small-molecule microarray, wild-type, 635/667 nm (AID 1149); conditions: COS7 hTOR1A-WT lysate, 635 nm fluorescence, higher = more signal
# Torsin-1A (Homo sapiens) [9] = target: Torsin-1A (Homo sapiens) (UniProt O14656); assay: small-molecule binders of mutant TOR1A in lysate, primary screen, cell lysate, small-molecule microarray, COS7 lysate, 635/667 nm fluorescence (AID 1150); conditions: COS7 hTOR1A mutant lysate, 635 nm fluorescence, higher = more signal;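 note: score pools 667 nm emission and signal to noise measuring lysate protein binding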
# [10] = system: Sonic hedgehog protein (Shh); assay: small-molecule binders of Shh protein, primary screen, biochemical, small-molecule microarray, 635/667 nm fluorescence (AID 1151); conditions: small-molecule microarray binding, 635 nm fluorescence; higher = more signal;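 note: Shh protein binding to compounds spotted on small-molecule microarray slides; score combines spot fluorescence intensity with signal-to-noise across triplicate slides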
# [11] = E. coli DRC41 culture turbidity changes, primary screen, E. coli filamentation inducer project, strain DRC41, OD650, 48 h (AID 1152);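 note: E. coli MC1000 strain DRC41 lacking acrAB efflux pump and sulA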; conditions: E. coli DRC41 (acrAB sulA), higher = more signal, called active from +8 up or from −8 down
# [12] = small-molecule binders of probe aLefty1, primary screen, biochemical, small-molecule microarray, 635/667 nm fluorescence (AID 1153); conditions: higher = more signal;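 note: score merges spot fluorescence with signal-to-noise ratio from the scanned slide images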
# [13] = PSAC antagonists in infected red cells, primary screen, cell-based, P. falciparum Indochina, OD700, 1 h (AID 1154); conditions: P. falciparum Indochina infected RBC osmotic lysis, higher = more signal, called active from +8 up or from −8 down
# [14] = PSAC antagonists in infected red cells, primary screen, cell-based, P. falciparum Indochina, OD700, 2 h (AID 1155);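 note: lysis reports solute entry through the parasite surface anion channel PSAC; channel blockers reduce lysis of infected cells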; conditions: P. falciparum Indochina infected erythrocytes, osmotic lysis OD700; higher = more signal, called active from +8 up or from −8 down
# [15] = osmotic lysis modulators in infected erythrocytes, primary screen, PSAC antagonist project, cell-based, P. falciparum Indochina, OD700, 3 h (AID 1156); conditions: higher = more signal, called active from +8 up or from −8 down
# [16] = PSAC antagonists in infected red cells, primary screen, cell-based, P. falciparum Indochina, OD700, 18 h (AID 1157); conditions: P. falciparum Indochina infected erythrocytes, osmotic lysis OD700, 18 h; higher = more signal, called active from +8 up or from −8 down
# [17] = modulators of S6 phosphorylation in cells, primary screen, cell-based, A549, cytoblot, luminescence, serum-stimulated (AID 1158); conditions: A549 phospho-S6 cytoblot, 5 h, higher = more signal;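 note: serum-stimulated A549 lung adenocarcinoma cells; signal is phosphorylated S6 detected by cytoblot immunostaining with HRP secondary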
# [18] = target: NADPH oxidase 2 (Homo sapiens) (UniProt P04839); assay: NOX2-dependent H2O2 signal modulators, primary screen, NOX inhibitor project, cell-based, HEK293-NOX2, PMA-stimulated, Amplex Red fluorescence (AID 1159); conditions: 45 min, higher = more signal, called active from +8 up or from −8 down; note: test concentration not given here
# [19] = target: NADPH oxidase 4 (Homo sapiens) (UniProt Q9NPH5); assay: NOX4-dependent H2O2 signal modulators, primary screen, NOX inhibitor project, cell-based, HEK293-NOX4, tetracycline-induced, Amplex Red fluorescence (AID 1160); conditions: 45 min, higher = more signal, called active from +8 up or from −8 down
# [20] = target: NADPH oxidase 5 (Homo sapiens) (UniProt Q96PH1); assay: NOX5-dependent H2O2 signal modulators, primary screen, NOX inhibitor project, cell-based, HEK293-NOX5, Amplex Red fluorescence (AID 1161); conditions: HEK293-NOX5, ionomycin, 45 min, higher = more signal
# NADPH oxidase 5 (Homo sapiens), sequence (Q96PH1 whole entry, looked up): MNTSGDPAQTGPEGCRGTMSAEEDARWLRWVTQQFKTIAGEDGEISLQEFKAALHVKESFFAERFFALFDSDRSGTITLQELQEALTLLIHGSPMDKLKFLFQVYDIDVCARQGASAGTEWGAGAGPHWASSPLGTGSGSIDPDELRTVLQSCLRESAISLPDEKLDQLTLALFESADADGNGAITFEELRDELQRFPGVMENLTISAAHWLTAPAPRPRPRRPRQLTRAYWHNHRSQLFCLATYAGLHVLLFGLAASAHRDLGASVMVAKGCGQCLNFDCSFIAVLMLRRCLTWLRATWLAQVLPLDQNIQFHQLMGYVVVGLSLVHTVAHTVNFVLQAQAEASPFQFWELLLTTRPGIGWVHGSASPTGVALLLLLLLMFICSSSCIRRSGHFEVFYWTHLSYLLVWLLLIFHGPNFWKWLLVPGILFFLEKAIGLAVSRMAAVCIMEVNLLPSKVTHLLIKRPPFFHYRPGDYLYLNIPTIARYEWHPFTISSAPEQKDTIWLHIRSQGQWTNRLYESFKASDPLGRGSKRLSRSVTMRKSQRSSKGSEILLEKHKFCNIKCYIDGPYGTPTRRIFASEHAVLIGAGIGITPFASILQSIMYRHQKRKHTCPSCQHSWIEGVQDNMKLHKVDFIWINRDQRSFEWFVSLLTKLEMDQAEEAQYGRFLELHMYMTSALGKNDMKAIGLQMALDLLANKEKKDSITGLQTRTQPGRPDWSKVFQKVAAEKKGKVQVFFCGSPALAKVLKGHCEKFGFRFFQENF
# Streptavidin (Streptomyces avidinii), sequence (P22629 whole entry, looked up): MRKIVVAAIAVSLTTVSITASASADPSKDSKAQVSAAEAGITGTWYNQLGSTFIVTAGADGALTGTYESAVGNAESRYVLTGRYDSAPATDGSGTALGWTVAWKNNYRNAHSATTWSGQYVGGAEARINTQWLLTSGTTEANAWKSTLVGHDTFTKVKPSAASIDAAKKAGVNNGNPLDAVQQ
# NADPH oxidase 4 (Homo sapiens), sequence (Q9NPH5 whole entry, looked up): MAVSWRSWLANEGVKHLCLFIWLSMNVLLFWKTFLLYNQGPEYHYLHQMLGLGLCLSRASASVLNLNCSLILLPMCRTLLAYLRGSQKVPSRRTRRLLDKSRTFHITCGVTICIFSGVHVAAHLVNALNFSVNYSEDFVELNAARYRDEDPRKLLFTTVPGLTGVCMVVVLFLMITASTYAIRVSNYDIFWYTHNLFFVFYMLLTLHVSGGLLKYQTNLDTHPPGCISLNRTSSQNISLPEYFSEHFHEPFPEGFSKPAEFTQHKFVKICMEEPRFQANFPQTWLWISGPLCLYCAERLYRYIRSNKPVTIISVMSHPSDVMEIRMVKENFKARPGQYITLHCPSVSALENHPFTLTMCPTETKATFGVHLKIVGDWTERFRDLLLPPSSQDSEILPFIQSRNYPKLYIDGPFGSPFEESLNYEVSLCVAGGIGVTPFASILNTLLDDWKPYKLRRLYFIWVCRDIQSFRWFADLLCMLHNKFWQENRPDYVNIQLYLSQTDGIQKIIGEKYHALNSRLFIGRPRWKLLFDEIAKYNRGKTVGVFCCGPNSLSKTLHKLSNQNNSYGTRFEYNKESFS
# Torsin-1A (Homo sapiens), sequence (O14656 whole entry, looked up): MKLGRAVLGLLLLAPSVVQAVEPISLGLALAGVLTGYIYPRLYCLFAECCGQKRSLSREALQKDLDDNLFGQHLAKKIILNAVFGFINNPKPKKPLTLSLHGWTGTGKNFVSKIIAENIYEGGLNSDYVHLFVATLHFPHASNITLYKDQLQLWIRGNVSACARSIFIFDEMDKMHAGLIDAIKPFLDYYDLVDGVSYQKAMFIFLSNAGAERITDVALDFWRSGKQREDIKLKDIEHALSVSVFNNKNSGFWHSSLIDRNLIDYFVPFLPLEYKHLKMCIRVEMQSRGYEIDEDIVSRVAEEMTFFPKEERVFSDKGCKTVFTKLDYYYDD
# NADPH oxidase 2 (Homo sapiens), sequence (P04839 whole entry, looked up): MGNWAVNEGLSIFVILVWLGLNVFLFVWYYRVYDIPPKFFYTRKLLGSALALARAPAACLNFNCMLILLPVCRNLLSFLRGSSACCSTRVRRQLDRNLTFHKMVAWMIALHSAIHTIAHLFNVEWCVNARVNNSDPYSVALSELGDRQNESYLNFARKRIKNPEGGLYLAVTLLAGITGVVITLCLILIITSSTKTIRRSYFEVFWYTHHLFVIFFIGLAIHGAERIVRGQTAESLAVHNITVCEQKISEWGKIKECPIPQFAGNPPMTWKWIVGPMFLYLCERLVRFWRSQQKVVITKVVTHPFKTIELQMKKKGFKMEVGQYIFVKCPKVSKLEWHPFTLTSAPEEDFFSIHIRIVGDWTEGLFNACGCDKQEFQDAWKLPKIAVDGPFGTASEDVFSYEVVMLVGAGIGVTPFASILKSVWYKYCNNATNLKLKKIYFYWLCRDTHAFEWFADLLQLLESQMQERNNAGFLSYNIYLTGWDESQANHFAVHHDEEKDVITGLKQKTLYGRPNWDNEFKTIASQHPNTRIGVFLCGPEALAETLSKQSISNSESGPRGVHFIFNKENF
compound,measurement,setting,value
Cc1ccc(S(=O)(=O)N[C@H]2COC(=O)[C@@H](C)COC(=O)[C@H](C)NC(=O)CC=C[C@H]2C)cc1,composite z-score,[1],0.105
same,z-score,[2],0.365 (inactive)
same,z-score,[3],-0.16 (inactive)
same,z-score,[4],-0.204 (inactive)
same,z-score,[5],-0.253 (inactive)
same,composite z-score,[6],-0.192
same,composite z-score,[7],-0.128
same,composite z-score,Torsin-1A (Homo sapiens) [8],-0.233
same,composite z-score,Torsin-1A (Homo sapiens) [9],-0.11
same,composite z-score,[10],0.837
same,z-score,[11],-0.117 (inactive)
same,composite z-score,[12],-0.195
same,z-score,[13],-0.306 (inactive)
same,z-score,[14],0.286 (inactive)
same,z-score,[15],0.501 (inactive)
same,z-score,[16],0.0584 (inactive)
same,z-score,[17],-0.177
same,z-score,[18],-1.36 (inactive)
same,z-score,[19],0.555 (inactive)
same,z-score,[20],0.0658
C[N+](C)(C)CCCCNC(=O)[C@H]1C[C@H]2C(=O)N[C@@H](CCCC[N+](C)(C)C)C(=O)N2[C@H]1c1ccc(O)cc1,composite z-score,[1],0.96 and 0.388
same,z-score,[2],0.171 (inactive) and -2.13 (inactive)
same,z-score,[3],-0.597 (inactive) and -1.3 (inactive)
same,z-score,[4],-0.541 (inactive) and 0.679 (inactive)
same,z-score,[5],0.485 (inactive) and -0.16 (inactive)
same,composite z-score,[6],0.16 and -1.27
same,composite z-score,[7],-0.154 and -0.251
same,composite z-score,Torsin-1A (Homo sapiens) [8],2.32 and 1.51
same,composite z-score,Torsin-1A (Homo sapiens) [9],0.287 and 0.683
same,composite z-score,[10],2.27 and 2.33
same,z-score,[11],-0.0772 (inactive) and -0.0145 (inactive)
same,composite z-score,[12],-0.0984 and -0.447
same,z-score,[13],-0.373 (inactive) and 0.369 (inactive)
same,z-score,[14],-0.114 (inactive) and -1.21 (inactive)
same,z-score,[15],-1.78 (inactive) and -0.688 (inactive)
same,z-score,[16],0.154 (inactive) and -2.13 (inactive)
same,z-score,[17],-0.809 and 0.448
same,z-score,[18],-1.13 (inactive) and -2.89 (inactive)
same,z-score,[19],-0.108 (inactive) and -3.27 (inactive)
same,z-score,[20],-0.693 and -2.66
CCOC(=O)c1ccc(NC(=O)O[C@H]2[C@H](OC(=O)Nc3ccccc3)[C@H](OC(=O)Nc3ccccc3)[C@@H](OC)O[C@@H]2CO)cc1,composite z-score,[1],0.679 and 0.445
same,z-score,[2],-4.37 (inactive) and -5.71 (inactive)
same,z-score,[3],0.44 (inactive) and -0.118 (inactive)
same,z-score,[4],-0.0484 (inactive) and 0.596 (inactive)
same,z-score,[5],0.359 (inactive) and -1.63 (inactive)
same,composite z-score,[6],1.06 and 0.79
same,composite z-score,[7],0.189 and 0.232
same,composite z-score,Torsin-1A (Homo sapiens) [8],0.147 and 0.386
same,composite z-score,Torsin-1A (Homo sapiens) [9],0.592 and 0.568
same,composite z-score,[10],1.17 and 1.63
same,z-score,[11],0.473 (inactive) and -0.33 (inactive)
same,composite z-score,[12],0.416 and 0.344
same,z-score,[13],14.6 (active) and 24.1 (active)
same,z-score,[14],2.63 (inactive) and 11.5 (active)
same,z-score,[15],0.433 (inactive) and -0.123 (inactive)
same,z-score,[16],1.23 (inactive) and 1.89 (inactive)
same,z-score,[17],-0.636 and 0.647
same,z-score,[18],-0.218 (inactive) and 1.15 (inactive)
same,z-score,[19],-0.122 (inactive) and -0.312 (inactive)
same,z-score,[20],-0.195 and -0.355
CC(CO)N1C(=O)[C@@H]2C3C(=O)OCCC=C[C@H]3OC23C=CCN(Cn2nnc4ccccc42)C(=O)[C@@H]13 (stereo not given in full),composite z-score,[1],-0.757 and 0.0538
same,z-score,[2],-0.095 (inactive) and -0.464 (inactive)
same,z-score,[3],0.422 (inactive) and -0.131 (inactive)
same,z-score,[4],-0.208 (inactive) and -1.44 (inactive)
same,z-score,[5],-0.372 (inactive) and 0.774 (inactive)
same,composite z-score,[6],-0.909 and -0.228
same,composite z-score,[7],-0.0675 and -0.0405
same,composite z-score,Torsin-1A (Homo sapiens) [8],-1.13 and 1.95
same,composite z-score,Torsin-1A (Homo sapiens) [9],-0.987 and 0.603
same,composite z-score,[10],-1.26 and 0.935
same,z-score,[11],0.326 (inactive) and -0.353 (inactive)
same,composite z-score,[12],-0.199 and 0.241
same,z-score,[13],0.464 (inactive) and 3.04 (inactive)
same,z-score,[14],-0.0088 (inactive) and 0.83 (inactive)
same,z-score,[15],0.879 (inactive) and 0.711 (inactive)
same,z-score,[16],0.163 (inactive) and 0.114 (inactive)
same,z-score,[17],0.798 and 0.483
same,z-score,[18],1.14 (inactive) and 1.44 (inactive)
same,z-score,[19],0.249 (inactive) and 0.774 (inactive)
same,z-score,[20],1.47 and 2.83
CC[C@@H]1C(Sc2ccccc2)C(C(=O)O)[C@H](c2ccc(C)cc2)N1S(=O)(=O)c1ccc(C)cc1 (stereo not given in full),composite z-score,[1],0.142 and 0.0997
same,z-score,[2],-0.318 (inactive) and -2.15 (inactive)
same,z-score,[3],0.281 (inactive) and 0.139 (inactive)
same,z-score,[4],-0.574 (inactive) and -0.415 (inactive)
same,z-score,[5],-0.0531 (inactive) and -0.545 (inactive)
same,composite z-score,[6],1.46 and 1.59
same,composite z-score,[7],-0.025 and -0.0736
same,composite z-score,Torsin-1A (Homo sapiens) [8],1.19 and 0.429
same,composite z-score,Torsin-1A (Homo sapiens) [9],1.5 and -0.0197
same,composite z-score,[10],0.801 and -0.436
same,z-score,[11],-1.08 (inactive) and -0.135 (inactive)
same,composite z-score,[12],0.417 and -0.214
same,z-score,[13],0.519 (inactive) and -0.178 (inactive)
same,z-score,[14],0.677 (inactive) and -0.514 (inactive)
same,z-score,[15],-0.0111 (inactive) and -0.657 (inactive)
same,z-score,[16],0.683 (inactive) and -2.21 (inactive)
same,z-score,[17],-0.473 and 0.388
same,z-score,[18],0.668 (inactive) and 0.333 (inactive)
same,z-score,[19],0.464 (inactive) and 0.356 (inactive)
same,z-score,[20],2.07 and 0.173
